Drawing on PubChem BioAssay (NCI), this text covers growth for 10 molecules.

Among the test systems are OVCAR-8 ovarian; OVCAR-5 ovarian; OVCAR-4 ovarian; SK-OV-3 ovarian; IGROV1 ovarian; OVCAR-3 ovarian; HS 578T breast; NCI/ADR-RES ovarian; T-47D breast; BT-549 breast; MDA-MB-435 melanoma; SW-620 colon; MCF7 breast; HCT-116 colon; KM12 colon; SR leukemia; RPMI-8226 leukemia; HCC-2998 colon.
Holding throughout (experiment): NCI-60 one-dose screen, 48 h (100 = growth as untreated, 0 = no growth, -100 = all killed)
Conditions in all cases: 10 µM unless noted

“And” between values parts separate entries of the source, which are not always exact repeats. Equal entries are not always repeated. The panel holds about 83,000 compounds, 20% with a hit somewhere; the sample as a whole holds those more often.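 Step 1: grow cells in 96-well plates. Step 2: add test compound at a single concentration. Step 3: incubate 48 h. Step 4: record percent growth.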 Unmarked numbers belong to inactive results. The source made the active and inactive calls. Rule for the calls: active = growth percent below 10; inactive = the rest.

Regarding `COc1cc(C=C2C(=O)NC(=O)NC2=O)ccc1O`, the growth is 93.7% in the experiment on OVCAR-8 ovarian; 92% with OVCAR-5 ovarian; 101% in the experiment with OVCAR-4 ovarian; 107% in the experiment with SK-OV-3 ovarian; 105% in the experiment with IGROV1 ovarian; 110% in the experiment with OVCAR-3 ovarian. Also, the growth is 123% with HS 578T breast; 97.5% in the experiment on NCI/ADR-RES ovarian; 101% in the experiment with T-47D breast; 111% in the experiment on BT-549 breast; 101% in the experiment on MDA-MB-435 melanoma; 108% in the experiment with SW-620 colon. Moreover, the growth with MCF7 breast was 106%; in the experiment on HCT-116 colon, 102%; in the experiment with KM12 colon, 104%.

Take `CCOC(=O)P(=O)(OCC)OCC`: the growth with SR leukemia is 92.5%; in the experiment on RPMI-8226 leukemia, 112%; in the experiment with OVCAR-8 ovarian it was 101%; in the experiment with OVCAR-5 ovarian, 112%; with SK-OV-3 ovarian it was 98.3%; in the experiment with IGROV1 ovarian, 89.5%. The growth in the experiment with OVCAR-3 ovarian was 113%; with HS 578T breast, 109%; in the experiment on NCI/ADR-RES ovarian it was 109%; in the experiment with T-47D breast, 108%; in the experiment on MDA-MB-435 melanoma it was 120%; in the experiment with SW-620 colon, 106%. The results for the growth in the experiment with HCT-116 colon and with KM12 colon were 111% and 113%, respectively.

Consider `NNC(=S)N/N=C(\C(=O)Nc1cccc(O)c1)C1C(=O)NC(=S)NC1=O`, for which the growth in the experiment on MCF7 breast was 95.1% [100 µM] and 87.3% [100 µM].

In the case of `NC(=O)c1c(Br)c(Br)c(Br)c(Br)c1C(=O)O` (tested in a mixture with another compound), the growth was 52.6% and 86.2% in the experiment on SR leukemia; 101% and 97.9% in the experiment with RPMI-8226 leukemia; 97.5% and 96.6% in the experiment with OVCAR-8 ovarian; 94.5% and 97.3% with OVCAR-5 ovarian; 113% and 102% in the experiment on SK-OV-3 ovarian; 124% and 110% in the experiment with IGROV1 ovarian. For the same molecule, the growth with OVCAR-3 ovarian was 111% and 112%; in the experiment with HS 578T breast, 114% and 115%; in the experiment on NCI/ADR-RES ovarian, 103% and 100%; in the experiment with BT-549 breast it was 104% and 96.8%; in the experiment on MDA-MB-435 melanoma, 92.5% and 102%; in the experiment with SW-620 colon it was 97.5% and 105%. Moreover, the growth is 97.8% and 105% in the experiment with HCT-116 colon; 103% and 102% with KM12 colon.

With `N#CCc1ccc(CC#N)cc1`, the growth is 97.9% with SR leukemia; 98.8% in the experiment with RPMI-8226 leukemia; 104% in the experiment with OVCAR-8 ovarian; 119% in the experiment on OVCAR-4 ovarian; 98.5% with SK-OV-3 ovarian; 109% with IGROV1 ovarian. In addition, the growth with OVCAR-3 ovarian was 110%; in the experiment on HS 578T breast, 96.6%; with NCI/ADR-RES ovarian it was 110%; with T-47D breast, 87.5%; with BT-549 breast, 95.9%; in the experiment with MDA-MB-435 melanoma, 102%. In addition, the growth was 96.7% with SW-620 colon; 91.4% in the experiment on MCF7 breast; 98.6% with HCT-116 colon; 108% with HCC-2998 colon; 102% in the experiment on KM12 colon.

As to `Cc1ccccc1-n1c(/C=C\c2ccccn2)nc2ccccc2c1=O`, the growth with SR leukemia is -5.07% (active); in the experiment on RPMI-8226 leukemia, 2.88% (active); in the experiment with OVCAR-8 ovarian, 71%; in the experiment on OVCAR-5 ovarian it was 106%; with OVCAR-4 ovarian, 67.6%; with SK-OV-3 ovarian, 86.6%. Further, the growth is 67.1% in the experiment with IGROV1 ovarian; 50.3% in the experiment on OVCAR-3 ovarian; 44.2% in the experiment with HS 578T breast; -19.9% (active) with NCI/ADR-RES ovarian; 49.1% in the experiment on T-47D breast; 66.5% with MDA-MB-435 melanoma. Also, the growth in the experiment on SW-620 colon was 68.9%; in the experiment with MCF7 breast it was 66.9%; in the experiment on HCT-116 colon, 44%; in the experiment on HCC-2998 colon, 38.2%; with KM12 colon, 65.4%.

Consider `COC12CC3C4=CCOC5CC(=O)N6c7ccccc7C1(CCN2C4)C6C53` (centres undefined), for which the growth in the experiment on RPMI-8226 leukemia was 104%; in the experiment on OVCAR-8 ovarian it was 91.8%; in the experiment with OVCAR-5 ovarian, 121%; with OVCAR-4 ovarian, 97.5%; in the experiment with SK-OV-3 ovarian, 107%; in the experiment on IGROV1 ovarian it was 108%. Also, the growth with OVCAR-3 ovarian was 117%; in the experiment with HS 578T breast it was 117%; in the experiment on NCI/ADR-RES ovarian, 111%; with T-47D breast, 103%; with BT-549 breast, 96.3%; with MDA-MB-435 melanoma it was 114%. Also, the growth in the experiment on SW-620 colon was 107%; with MCF7 breast it was 95.2%; in the experiment on HCT-116 colon, 108%; with KM12 colon, 105%.

Consider `COC(=O)C12C3C4C1C1C2C3C41NC(=O)c1csc([C@@H](C[C@H](C(C)C)N(C)C(=O)[C@@H](NC(=O)[C@H]2CCCCN2C)C2CC2)OC(C)=O)n1` (some centres undefined), for which the growth with SR leukemia was 19.1%; in the experiment with RPMI-8226 leukemia it was 21.7%; in the experiment on OVCAR-8 ovarian it was 18.9%; in the experiment on OVCAR-5 ovarian it was 31.6%; in the experiment with OVCAR-4 ovarian, 49.9%; in the experiment on SK-OV-3 ovarian, 7.71% (active). Further, the growth with IGROV1 ovarian was 32.7%; in the experiment with OVCAR-3 ovarian, -4.31% (active); with HS 578T breast it was 28.1%; with NCI/ADR-RES ovarian, 40.7%; in the experiment with T-47D breast it was 61.4%; in the experiment on BT-549 breast, -17.2% (active). Moreover, the growth in the experiment on MDA-MB-435 melanoma is -29.7% (active); with SW-620 colon it was 26.1%; in the experiment on MCF7 breast, 18.8%; with HCT-116 colon it was 2.94% (active); with KM12 colon it was 5.25% (active).

Turning to `CN(N)/N=N/c1nc[nH]c1[N+](=O)[O-]`, the growth in the experiment on MCF7 breast was 69.6% [100 µM] and 35% [100 µM].

Regarding `CSc1cc(/C=C(\C)[C@@H]2C[C@@H]3O[C@]3(C)CCC[C@H](C)[C@H](O)[C@@H](C)C(=O)C(C)(C)[C@@H](O)CC(=O)O2)n(CCNC(=O)OC(C)(C)C)n1`, the growth with SR leukemia was 37.7%; in the experiment with OVCAR-8 ovarian it was 55.5%; in the experiment with OVCAR-5 ovarian, 59.8%; in the experiment on OVCAR-4 ovarian, 82.4%; in the experiment on SK-OV-3 ovarian, 79.9%; with IGROV1 ovarian, 54.4%. Further, the growth in the experiment on OVCAR-3 ovarian was 28.8%; in the experiment with HS 578T breast, 75.5%; in the experiment with NCI/ADR-RES ovarian, 40.4%; in the experiment with T-47D breast, 66.2%; in the experiment on BT-549 breast it was 71.4%; with MDA-MB-435 melanoma, -19.8% (active). Further, the growth with SW-620 colon was 31.3%; in the experiment with MCF7 breast it was 33.3%; in the experiment on HCT-116 colon it was 26.7%; in the experiment with HCC-2998 colon it was 54.7%; in the experiment with KM12 colon, 23.1%.
